Drawing on PubChem BioAssay (NCI), this text covers growth for 8 molecules.

Test systems include NCI-H23 lung; NCI-H226 lung; NCI-H322M lung; HOP-62 NSCLC; NCI-H460 lung; HOP-92 NSCLC; NCI-H522 lung; A549/ATCC NSCLC; 786-0 renal; COLO 205 colon; DU-145 prostate; K-562 leukemia; MALME-3M melanoma; MDA-MB-231 breast; SF-268 CNS; SF-295 CNS; SF-539 CNS; UACC-257 melanoma; M14 melanoma.
What all share (assay): NCI-60 one-dose screen, 48 h (100 = growth as untreated, 0 = no growth, -100 = all killed)
Details in all cases: 10 µM

This is part of a sample that, as a whole, favours compounds with a hit. Of some 83,000 tested, about 20% had one in any assay.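 Assay: single dose, 48 h. Readout: percent growth (0 = no net growth; negative = cell death). Active: <10.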 A number with no mark means an inactive call. Active and inactive are the calls of the source.

Consider `O=C(CNc1nc(-c2ccccc2)cs1)Nc1ccc([N+](=O)[O-])cc1Cl`, for which the growth in the test on NCI-H23 lung is 0.556% (active); with NCI-H226 lung it was 31.5%; in the test on NCI-H322M lung it was 60.3%; in the test with HOP-62 NSCLC, 42.4%; with NCI-H460 lung, 51.6%; with HOP-92 NSCLC it was 29%. The growth in the test on NCI-H522 lung is -19.1% (active); with A549/ATCC NSCLC, 44.1%; in the test with 786-0 renal it was 38.1%; in the test with COLO 205 colon, 60.7%; in the test with DU-145 prostate it was 54.8%; in the test with K-562 leukemia, 12.2%. The growth in the test on MALME-3M melanoma is 24%; in the test on MDA-MB-231 breast, 10.8%; in the test on SF-268 CNS it was 29.6%; in the test with SF-295 CNS, 34.2%; in the test on SF-539 CNS it was 2.17% (active); in the test on UACC-257 melanoma, 58.5%. Moreover, the growth in the test on M14 melanoma is 34.4%.

For `Cc1ccc(-c2cc(C(=O)N=Nc3c(O)[nH]c4ccccc34)c3ccccc3n2)cc1`, the growth in the test with NCI-H23 lung is 31.8%; in the test on NCI-H226 lung, 47%; in the test with NCI-H322M lung, 69.8%; with HOP-62 NSCLC, 66.2%; in the test with NCI-H460 lung, -35.8% (active); in the test with HOP-92 NSCLC, 21.6%. For the same molecule, the growth is 56.6% in the test with NCI-H522 lung; 2.51% (active) with A549/ATCC NSCLC; 35.8% in the test with 786-0 renal; -5.04% (active) in the test on COLO 205 colon; 3.29% (active) in the test with DU-145 prostate; 13.8% with K-562 leukemia. Moreover, the growth with MALME-3M melanoma was 36.5%; in the test with MDA-MB-231 breast, 2.78% (active); in the test with SF-268 CNS, 36.4%; in the test on SF-295 CNS, 94.3%; with SF-539 CNS, -66.2% (active); in the test on UACC-257 melanoma it was 81%. In addition, the growth with M14 melanoma was 70.5%.

`COc1nccnc1NS(=O)(=O)c1ccc(NC2=C(Cl)C(=O)c3nc(C)ccc3C2=O)cc1`: the growth in the test on NCI-H23 lung is 83.7%; in the test on NCI-H226 lung it was 93.4%; in the test with NCI-H322M lung it was 101%; in the test with HOP-62 NSCLC, 101%; in the test with NCI-H460 lung, 118%; in the test with HOP-92 NSCLC, 116%. For the same molecule, the growth with NCI-H522 lung is 88%; in the test on A549/ATCC NSCLC, 105%; in the test with 786-0 renal it was 99.9%; in the test on COLO 205 colon it was 134%; with DU-145 prostate, 107%; with K-562 leukemia, 96.3%. In addition, the growth with MALME-3M melanoma was 100%; in the test on MDA-MB-231 breast, 91.1%; with SF-268 CNS, 92.9%; in the test on SF-295 CNS, 97.5%; with SF-539 CNS, 94%; with UACC-257 melanoma, 101%. For the same molecule, the growth in the test with M14 melanoma was 112%.

Turning to `COc1cc(/C=C/C(=O)c2ccc(S(=O)(=O)NCCNc3nc(Nc4ccc(F)cc4)nc(N(C)C)n3)cc2)cc(OC)c1OC`, the growth is 13.7% in the test on NCI-H23 lung; -21.6% (active) in the test on NCI-H226 lung; 58.7% in the test with NCI-H322M lung; 30.2% with HOP-62 NSCLC; 15.8% with NCI-H460 lung; 60.4% in the test with HOP-92 NSCLC. In addition, the growth in the test with NCI-H522 lung is 68%; in the test with A549/ATCC NSCLC it was 18.4%; with 786-0 renal, -64.2% (active); with COLO 205 colon it was -50.8% (active); in the test on DU-145 prostate, 5.6% (active); with K-562 leukemia, 4.79% (active). The growth in the test with MALME-3M melanoma was 53.7%; in the test with MDA-MB-231 breast, -44.8% (active); in the test on SF-268 CNS, 11.1%; in the test on SF-295 CNS, 13.5%; with SF-539 CNS, -94.9% (active); in the test on UACC-257 melanoma, 71.6%. For the same molecule, in the test on M14 melanoma, the growth is 5.45% (active).

With `CCCCOc1ccc(Nc2nc3ccccc3nc2Nc2ccc(OCCCC)cc2)cc1`, the growth in the test with NCI-H23 lung is 82.6%; in the test on NCI-H226 lung, 96.6%; with NCI-H322M lung, 106%; in the test with HOP-62 NSCLC it was 98.9%; in the test with NCI-H460 lung, 60.1%; in the test with HOP-92 NSCLC, 97.4%. Also, the growth in the test with NCI-H522 lung was 88.5%; in the test with A549/ATCC NSCLC it was 89.4%; in the test on 786-0 renal it was 72.1%; with COLO 205 colon, 116%; in the test with DU-145 prostate, 87.9%; with K-562 leukemia, 77.3%. Moreover, the growth is 106% in the test with MALME-3M melanoma; 109% in the test with MDA-MB-231 breast; 82% in the test on SF-268 CNS; 87.5% in the test on SF-295 CNS; 106% in the test on SF-539 CNS; 97.3% in the test on UACC-257 melanoma. The growth in the test on M14 melanoma is 88.5%.

Take `COc1cc(NC(=O)CSc2nnc(-c3ccc4nc(-c5ccc(Cl)cc5)[nH]c4c3)o2)cc(OC)c1OC`: the growth is 40.3% in the test with NCI-H23 lung; 38.7% in the test with NCI-H226 lung; 90.8% with NCI-H322M lung; 89.7% in the test on HOP-62 NSCLC; 67.2% with NCI-H460 lung; 128% in the test on HOP-92 NSCLC. In addition, the growth was 45.1% in the test with NCI-H522 lung; 90.4% in the test on A549/ATCC NSCLC; 78.3% in the test with 786-0 renal; 82.4% in the test on COLO 205 colon; 73.8% in the test with DU-145 prostate; 31.3% with K-562 leukemia. Moreover, the growth in the test on MALME-3M melanoma is 66.5%; in the test with MDA-MB-231 breast, 75.2%; in the test with SF-268 CNS it was 76.1%; in the test on SF-295 CNS, 48%; in the test with SF-539 CNS it was 43.7%; with UACC-257 melanoma, 94.4%. The growth with M14 melanoma is 69.5%.

In the case of `O=C(CNc1nc(-c2ccccc2)cs1)Nc1cccc([N+](=O)[O-])c1`, the growth with NCI-H23 lung was -92.5% (active); in the test with NCI-H226 lung, -42.5% (active); with NCI-H322M lung, -71.4% (active); with HOP-62 NSCLC, -76.2% (active); with NCI-H460 lung it was 4.92% (active); in the test with HOP-92 NSCLC, -49.2% (active). Further, the growth in the test on NCI-H522 lung was -83.2% (active); in the test on A549/ATCC NSCLC it was -72.7% (active); in the test with 786-0 renal it was -85.1% (active); in the test with COLO 205 colon it was -64.1% (active); in the test on DU-145 prostate, -98.6% (active); with K-562 leukemia, 8.88% (active). Further, the growth was -90.5% (active) with MALME-3M melanoma; -88.7% (active) in the test with MDA-MB-231 breast; -57.7% (active) with SF-268 CNS; -94.2% (active) in the test on SF-295 CNS; -100% (active) with SF-539 CNS; -71.5% (active) with UACC-257 melanoma. For the same molecule, in the test on M14 melanoma, the growth is -87.6% (active).

In the case of `Cc1ccc(-c2nc(Nc3ccc(C)c(S(N)(=O)=O)c3)c3ccccc3n2)cc1`, the growth in the test with NCI-H23 lung is 79%; in the test on NCI-H226 lung, 84.1%; in the test on NCI-H322M lung, 79.7%; with HOP-62 NSCLC, 96.3%; in the test with NCI-H460 lung, 11.9%; in the test with HOP-92 NSCLC, 104%. Also, the growth is 112% in the test with NCI-H522 lung; 43.4% in the test on A549/ATCC NSCLC; 33.7% in the test with 786-0 renal; 90.5% in the test on COLO 205 colon; 35% in the test with DU-145 prostate; 5.02% (active) in the test on K-562 leukemia. For the same molecule, the growth is 92.4% with MALME-3M melanoma; 96.5% with MDA-MB-231 breast; 96.1% in the test on SF-268 CNS; 85.2% in the test with SF-295 CNS; -31.3% (active) in the test with SF-539 CNS; 104% with UACC-257 melanoma. In addition, the growth in the test with M14 melanoma is 63.2%.
